# Results taken from PubChem BioAssay (Tox21).
# Records with an inconclusive call do not appear. Where a call stands in place of a potency, no number is given. Values without a mark were called inactive. The source made the active and inactive calls. Calls follow the shape of the dose curve; as a rule, active = well fitted inhibition curve with a large enough effect in the repeat runs; inconclusive = weak or mixed curves; inactive = flat fitted curve, though single readings scatter.
# Target: Luciferin 4-monooxygenase (Photinus pyralis) (UniProt P08659)
# Test: qHTS assay to identify small molecule inhibitors of firefly luciferase (AID 1224835); also: nearly all actives have a fitted effect of over 25% in size
# Settings: purified P. pyralis luciferase, luminescence inhibition; series mostly up to 115 µM
# From the text: U.S. Tox21 Program National Center for Advancing Translational Sciences [NCATS] NIH Chemical Genomics Center [NCGC] U.S. Environmental Protection Agency [EPA] National Institutes of Environmental Health Sciences [NIEHS] National Toxicology Program [NTP] U.S. Food and Drug Administration [FDA] Tox21 Assay Overview: Firefly (Photinus pyralis) luciferase is one of the most commonly used transcriptional reporters. Firefly luciferase reporter-gene assays are generally considered one of the most sensitive assay types (Wood, 1995; Wood, 1998). However, it was initially observed, in 1991, by Thompson et al., that compounds that resemble the substrates of firefly luciferase (FLuc) can act as competitive inhibitors of the enzyme, and that these compounds, upon interaction with luciferase in the cell, can actually stabilize the protein and increase its half-life. Previous profiling work by other groups to determine the prevalence of compounds that affect FLuc enzymatic activity (PubChem AID 411) identified that ~3% of the MLSMR library (then at ~72K) inhibited FLuc. […] Thus the Tox21 10K library is profiled for activity against FLuc using a biochemical assay of purified FLuc and KM concentrations of FLuc substrates (D-luciferin and ATP).
# These assay plates were then treated with 23nL of compound or DMSO using a Kalypsys pin tool, which allows for delivery of a 6-point interplate titration of each compound to the assay plate (quantitative HTS.) 1 uL of firefly luciferase mix (containing 50 mM Tris acetate, pH 7.6, 0.04 uM P. pyralis luciferase, 0.01% Tween, 0.05% BSA and dH2O) was then delivered by FRD to each well. Luciferase activity was then measured using a ViewLux CCD imager.
# Luciferin 4-monooxygenase (Photinus pyralis), sequence (P08659 whole entry, looked up): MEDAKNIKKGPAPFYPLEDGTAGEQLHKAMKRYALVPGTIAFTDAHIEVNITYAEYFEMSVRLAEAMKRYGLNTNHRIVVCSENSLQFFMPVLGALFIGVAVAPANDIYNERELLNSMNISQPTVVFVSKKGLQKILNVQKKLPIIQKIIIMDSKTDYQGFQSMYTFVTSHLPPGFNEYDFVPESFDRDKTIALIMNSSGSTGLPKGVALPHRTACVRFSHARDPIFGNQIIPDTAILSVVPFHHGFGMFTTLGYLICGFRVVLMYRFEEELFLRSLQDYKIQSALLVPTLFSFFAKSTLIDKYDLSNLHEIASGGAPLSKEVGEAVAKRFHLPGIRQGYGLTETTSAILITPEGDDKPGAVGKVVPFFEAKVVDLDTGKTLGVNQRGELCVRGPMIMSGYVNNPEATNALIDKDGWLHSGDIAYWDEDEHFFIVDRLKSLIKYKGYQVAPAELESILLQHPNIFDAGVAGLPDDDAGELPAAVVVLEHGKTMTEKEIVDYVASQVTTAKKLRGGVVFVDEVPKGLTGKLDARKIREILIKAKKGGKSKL
Structure (SMILES),Potency,"activity change, negative = inhibition"
CCCCCCCCC1CO1 (stereo not given),inactive,
CCCCCCCOC(C)=O,inactive,
CCCC[O][Al]([O]CCCC)[O]CCCC,inactive,
Cc1cc2c(cc1CC(=O)c1sccc1S(=O)(=O)Nc1onc(C)c1Cl)OCO2,inactive,
CC(C)(C)OC=O,inactive,
CC(C)(C)OC(=O)c1ccccc1C(=O)O,inactive,
CCCC(=O)C(CC)Sc1ccoc1C (stereo not given),inactive,
C[C@@H]1NC(=O)[C@@H](N)CNC(=O)[C@H](C2CCNC(N)=N2)NC(=O)/C(=C/NC(N)=O)NC(=O)[C@H](CNC(=O)C[C@@H](N)CCCN)NC1=O (stereo not given in full),,-1.34% [at 0.435 µM]
O=S(=O)(O)CC(O)CCl (stereo not given),inactive,
C=CC(=O)CC,inactive,
CN(C)CCCN(C)C,,2.53% [at 10.5 µM]
CC12CCCC=C1C(=O)OC2=O (stereo not given),inactive,
COC(=O)c1ccc(NC(C)=O)cc1OC,inactive,
Cc1ccc2ccccc2n1,inactive,
CC(CN1CC(=O)NC(=O)C1)N1CC(=O)NC(=O)C1 (stereo not given),inactive,
CC(O)CCCCn1c(=O)c2c(ncn2C)n(C)c1=O (stereo not given),inactive,
CCCCN(CCCC)CCCCCCN(CCCC)CCCC,inactive,
O=S(=O)(O)c1cc(I)c(O)c2ncccc12,inactive,
COc1ccc(Cl)cc1C,inactive,
CN(C)c1ccncc1,inactive,

Structure (SMILES),Potency,"activity change, negative = inhibition"
NCC1CCC(C(=O)Oc2ccc(CCC(=O)O)cc2)CC1 (stereo not given),inactive,
BrCCOc1ccccc1,inactive,
C[n+]1ccccc1/C=N/O,inactive,
O=S(=O)(O)c1ccc(Cl)cc1,inactive,
O=C(O)CCCCCCCCCC(=O)O,inactive,
O=C(O)CCC(=O)Nc1ccc(S(=O)(=O)Nc2nccs2)cc1,inactive,
NC[C@H]1O[C@H](O[C@H]2[C@H](O)[C@@H](O[C@H]3O[C@H](CO)[C@@H](O)[C@H](N)[C@H]3O)[C@H](N)C[C@@H]2N)[C@H](N)[C@@H](O)[C@@H]1O,,-4.17% [at 23.6 µM]
C[C@]12C=CC(=O)C=C1[C@@H](F)C[C@@H]1[C@@H]2[C@@H](O)C[C@@]2(C)[C@H]1CC[C@]2(O)C(=O)CO,inactive,
C/C=C(\C)C(=O)OC/C=C(\C)CCC=C(C)C,inactive,
CC(C)C[P+](C)(CC(C)C)CC(C)C,inactive,
CC(=O)OCC(=O)[C@@]1(O)CC[C@H]2[C@@H]3CCC4=CC(=O)C=C[C@]4(C)[C@H]3[C@@H](O)C[C@@]21C,inactive,
C/C=C(\C)C=O,inactive,
CCCCCCC(O)CO (stereo not given),inactive,
CCCCS,inactive,
NS(=O)(=O)c1cc2c(cc1C(F)(F)F)NCNS2(=O)=O,inactive,
O=C(O)Cc1c(Cl)ccc(Cl)c1Cl,inactive,
C=C(C)C(=O)OCCCC,inactive,
C=CCCCCCCCCCCCCCC,,0.285% [at 23.6 µM]
O=CN1CCCCC1,inactive,
CCNC(=O)C(C)OC(=O)Nc1ccccc1 (stereo not given),inactive,
